This note sets out measurements from publication PMC7826789 (International Journal of Molecular Sciences, 2021).

SMILES strings stand for the structures.

The first assay concerns IKBKE.
For `Cl.O=C1Nc2ccc(-c3cccnc3)cc2C1=Cc1cc(Br)c(O)c(Br)c1` [GW429374A], the Kinases covered result was “IKBKE”.

As to `COc1cc(/C=N/Nc2ncnc3[nH]ncc23)ccc1O` [GW578748X], the Kinases covered entry was “IKBKE”.

Take `Cc1cc(O)cc(C)c1/C=C/c1cncc(C(N)=O)c1` [GW435821X]: the Kinases covered result is “IKBKE”.

For another assay, the system named is INSR.
Take `CN(C)C/C=C/C(=O)Nc1ccc(C(=O)Nc2cccc(Nc3ncc(Cl)c(-c4c[nH]c5ccccc45)n3)c2)cc1` [THZ1]: the Kinases covered result is recorded as “INSR”.

On to `COc1cc(C)c(N(C)C(=O)CN(C)C)cc1Nc1nc(Nc2cccc(F)c2C(N)=O)c2cc[nH]c2n1` [GSK2219385], for which the Kinases covered result is given as “INSR”.

Turning to `COc1cc(N2CCN(C(C)C)CC2)ccc1Nc1nc(Nc2ccc(F)cc2C(=O)NC[C@@H](O)CO)c2cc[nH]c2n1` [GSK1392956A], the Kinases covered result is reported as “INSR”.

On to `CCc1cc(Nc2nccc(-c3c(-c4ccc(OC)c(C(=O)Nc5c(F)cccc5F)c4)nc4ccccn34)n2)c(OC)cc1N1CCC(N2CCN(S(C)(=O)=O)CC2)CC1` [GSK1904529], for which the Kinases covered entry is on record as “INSR”.
